Reference: PubChem BioAssay (EPA / NIEHS)
“And” between values parts separate entries of the source, which are not always exact repeats. Equal entries are not always repeated. The source made the active and inactive calls. How the source made its calls: active means hit-call score of the fitted dose curve at least 0.9, where 1 is the maximum; inactive means score below 0.9.

Columns and labels:
[1] = read-out: Monocyte Chemoattractant Protein-1 (MCP1), CCL2 (gene 6347); assay: BSK_IMphg_MCP1: BioMAP Diversity Plus: IMphg Assay for Monocyte Chemoattractant Protein-1 (MCP1) Biomarker Activity (AID 2284253); details: primary human endothelial cells with macrophages
In short: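 Human venular endothelial cells co-cultured with macrophages; MCP-1 measured by ELISA 24 hours post-dose and fitted against DMSO. Cytotoxicity monitored by SRB total-protein staining in parallel cultures.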

[2] = read-out: Macrophage Inflammatory Protein-1 Alpha (MIP1a), CCL3 (gene 6348); assay: BSK_IMphg_MIP1a: BioMAP Diversity Plus: IMphg Assay for Macrophage Inflammatory Protein-1 Alpha (MIP1a) Biomarker Activity (AID 2284255); details: primary human endothelial cells with macrophages
In short: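 Co-culture of human venular endothelial cells and macrophages exposed to compounds for 24 h; MIP-1a measured by ELISA relative to DMSO. Cytotoxicity assessed in parallel cultures by sulforhodamine B total-protein staining at 560 nm.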

[3] = read-out: CD69, CD69 (gene 969); assay: BSK_IMphg_CD69: BioMAP Diversity Plus: IMphg Assay for CD69 Biomarker Activity (AID 2284257); details: primary human endothelial cells with macrophages
In short: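 Human venular endothelial cells co-cultured with macrophages; CD69 quantified by ELISA 24 h after compound addition. Activity fitted in the positive direction relative to DMSO baseline; cytotoxicity tracked in parallel cultures via SRB total-protein staining.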

[4] = read-out: Eotaxin 3, CCL26 (gene 10344); assay: BSK_BF4T_Eotaxin3: BioMAP Diversity Plus: BF4T Assay for Eotaxin 3 Biomarker Activity (AID 2284258); details: primary human bronchial epithelial cells with fibroblasts
In short: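 Co-culture of human bronchial epithelial cells and dermal fibroblasts, exposed to chemicals for 24 h versus DMSO. Eotaxin-3 quantified by ELISA; cytotoxicity checked in parallel cultures by sulforhodamine B total-protein staining.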

[5] = read-out: Monocyte Chemoattractant Protein-1 (MCP1), CCL2 (gene 6347); assay: BSK_BF4T_MCP1: BioMAP Diversity Plus: BF4T Assay for Monocyte Chemoattractant Protein-1 (MCP1) Biomarker Activity (AID 2284259); details: primary human bronchial epithelial cells with fibroblasts
In short: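 Co-culture of bronchial epithelial cells and dermal fibroblasts dosed with chemical; MCP-1 measured by ELISA 24 h later. Activity fitted in positive direction versus DMSO; cytotoxicity checked by SRB staining in parallel cultures.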

[6] = read-out: Intercellular Adhesion Molecule 1 (ICAM1), ICAM1 (gene 3383); assay: BSK_BF4T_ICAM1: BioMAP Diversity Plus: BF4T Assay for Intercellular Adhesion Molecule 1 (ICAM1) Biomarker Activity (AID 2284260); details: primary human bronchial epithelial cells with fibroblasts
In short: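 Co-culture of human bronchial epithelial cells and dermal fibroblasts exposed 24 h to chemical; cell-surface ICAM-1 quantified by ELISA. Parallel SRB total-protein staining assessed cytotoxicity; activity fitted relative to DMSO.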

[7] = read-out: CD90, THY1 (gene 7070); assay: BSK_BF4T_CD90: BioMAP Diversity Plus: BF4T Assay for CD90 Biomarker Activity (AID 2284262); details: primary human bronchial epithelial cells with fibroblasts
In short: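 Co-culture of human bronchial epithelial cells and dermal fibroblasts, 24 h compound exposure. Cell-surface CD90 measured by ELISA relative to DMSO; parallel SRB total-protein staining for cytotoxicity.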

[8] = read-out: Interleukin-1 alpha (IL1a), IL1A (gene 3552); assay: BSK_BF4T_IL1a: BioMAP Diversity Plus: BF4T Assay for Interleukin-1 alpha (IL1a) Biomarker Activity (AID 2284264); details: primary human bronchial epithelial cells with fibroblasts
In short: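 Human bronchial epithelial cells co-cultured with dermal fibroblasts, dosed and read at 24 h. Secreted/surface IL-1α quantified by ELISA; gain-of-signal fitted relative to DMSO baseline. Parallel SRB total-protein staining tracked cytotoxicity.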

[9] = read-out: KRT18 (gene 3875); assay: BSK_BF4T_Keratin818: BioMAP Diversity Plus: BF4T Assay for Keratin 818 Biomarker Activity (AID 2284266); details: primary human bronchial epithelial cells with fibroblasts
In short: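 Co-culture of human bronchial epithelial cells and dermal fibroblasts, chemical exposure 24 h. Keratin 8/18 measured by ELISA; positive-direction fit vs DMSO. SRB total protein run in parallel cultures for cytotoxicity.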

[10] = read-out: Matrix Metallopeptidase 1 (MMP1), MMP1 (gene 4312); assay: BSK_BF4T_MMP1: BioMAP Diversity Plus: BF4T Assay for Matrix Metallopeptidase 1 (MMP1) Biomarker Activity (AID 2284270); details: primary human bronchial epithelial cells with fibroblasts
In short: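 Co-culture of human bronchial epithelial cells and dermal fibroblasts; MMP-1 levels measured by ELISA 24 hours after chemical dosing, relative to DMSO. Cytotoxicity checked in parallel cultures by SRB total-protein staining.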

[11] = read-out: Matrix Metallopeptidase 3 (MMP3), MMP3 (gene 4314); assay: BSK_BF4T_MMP3: BioMAP Diversity Plus: BF4T Assay for Matrix Metallopeptidase 3 (MMP3) Biomarker Activity (AID 2284271); details: primary human bronchial epithelial cells with fibroblasts
In short: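 Co-culture of human bronchial epithelial cells and dermal fibroblasts dosed 24 h; MMP-3 measured by ELISA, positive-direction fit versus DMSO. Cytotoxicity tracked by SRB total-protein staining (560 nm) in parallel cultures.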

[12] = read-out: Tissue plasminogen activator (tPA), PLAT (gene 5327); assay: BSK_BF4T_tPA: BioMAP Diversity Plus: BF4T Assay for Tissue plasminogen activator (tPA) Biomarker Activity (AID 2284272); details: primary human bronchial epithelial cells with fibroblasts
In short: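 tPA level quantified by ELISA at 24 h post-treatment in bronchial epithelial/dermal fibroblast co-cultures, gain of signal scored against DMSO baseline. Parallel cultures stained with 0.1% SRB (560 nm) to flag overt cytotoxicity.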

[13] = read-out: Plasminogen Activator Inhibitor-1 (PAI1), SERPINE1 (gene 5054); assay: BSK_BF4T_PAI1: BioMAP Diversity Plus: BF4T Assay for Plasminogen Activator Inhibitor-1 (PAI1) Biomarker Activity (AID 2284273); details: primary human bronchial epithelial cells with fibroblasts
In short: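 Co-culture of human bronchial epithelial cells and dermal fibroblasts exposed to compound for 24 h. PAI-1 measured by ELISA; activity fitted in positive direction versus DMSO. Parallel SRB staining assessed overt cytotoxicity.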

[14] = BSK_BF4T_SRB: Viability Assessment in the BioMAP Diversity Plus: BF4T Assay (AID 2284274); details: primary human bronchial epithelial cells with fibroblasts
In short: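 Co-culture of human bronchial epithelial cells and dermal fibroblasts (BioMAP BF4T) exposed 24 h. Total protein by sulforhodamine B staining (0.1% SRB after 10% TCA fixation, 560 nm) in parallel cultures; fitted vs DMSO.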

[15] = read-out: urokinase Plasminogen Activator (uPA), PLAU (gene 5328); assay: BSK_BF4T_uPA: BioMAP Diversity Plus: BF4T Assay for urokinase Plasminogen Activator (uPA) Biomarker Activity (AID 2284275); details: primary human bronchial epithelial cells with fibroblasts
In short: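 Co-culture of human bronchial epithelial cells and dermal fibroblasts; uPA quantified by ELISA 24 hours after dosing, fitted relative to DMSO. Parallel SRB total-protein staining assessed overt cytotoxicity.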

[16] = read-out: Matrix Metallopeptidase 9 (MMP9), MMP9 (gene 4318); assay: BSK_BF4T_MMP9: BioMAP Diversity Plus: BF4T Assay for Matrix Metallopeptidase 9 (MMP9) Biomarker Activity (AID 2284276); details: primary human bronchial epithelial cells with fibroblasts
In short: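 Co-culture of human bronchial epithelial cells and dermal fibroblasts dosed for 24 h; MMP-9 quantified by ELISA and fitted upward versus DMSO. Cytotoxicity monitored in parallel cultures by SRB total-protein staining at the biomarker time point.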

[17] = read-out: Vascular cell adhesion molecule 1 (VCAM1), VCAM1 (gene 7412); assay: BSK_IMphg_VCAM1: BioMAP Diversity Plus: IMphg Assay for Vascular cell adhesion molecule 1 (VCAM1) Biomarker Activity (AID 2284286); details: primary human endothelial cells with macrophages
In short: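 Human venular endothelial cells co-cultured with macrophages; VCAM-1 quantified by ELISA 24 h after dosing, fitted in the positive direction against DMSO. Cytotoxicity was checked in parallel cultures by SRB total-protein staining (0.1% SRB after 10% TCA fixation, 560 nm).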

[18] = read-out: CD40, CD40 (gene 958); assay: BSK_IMphg_CD40: BioMAP Diversity Plus: IMphg Assay for CD40 Biomarker Activity (AID 2284288); details: primary human endothelial cells with macrophages
In short: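 Venular endothelial cells co-cultured with macrophages (human primary), CD40 measured by ELISA 24 h after dosing. Positive-direction fit vs DMSO baseline; cytotoxicity tracked by SRB total-protein staining in parallel cultures.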

[19] = read-out: E-selectin (Homo sapiens) (UniProt P16581); assay: BSK_IMphg_ESelectin: BioMAP Diversity Plus: IMphg Assay for Eselectin Biomarker Activity (AID 2284291); details: primary human endothelial cells with macrophages
In short: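 Human venular endothelial cell–macrophage co-culture, E-selectin measured by ELISA 24 h after chemical dosing. Signal fitted in the positive direction against DMSO as negative control and baseline.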

[20] = BSK_IMphg_SRB: Viability Assessment in the BioMAP Diversity Plus: IMphg Assay (AID 2284292); details: primary human endothelial cells with macrophages;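 further: measured one day after compound addition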
In short: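 Human venular endothelial cells with macrophages, 24 h after chemical dosing; total protein by 0.1% SRB staining after 10% TCA fixation, read at 560 nm. Positive-direction fitting versus DMSO baseline.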

Chain of E-selectin (Homo sapiens) (P16581 whole entry, looked up): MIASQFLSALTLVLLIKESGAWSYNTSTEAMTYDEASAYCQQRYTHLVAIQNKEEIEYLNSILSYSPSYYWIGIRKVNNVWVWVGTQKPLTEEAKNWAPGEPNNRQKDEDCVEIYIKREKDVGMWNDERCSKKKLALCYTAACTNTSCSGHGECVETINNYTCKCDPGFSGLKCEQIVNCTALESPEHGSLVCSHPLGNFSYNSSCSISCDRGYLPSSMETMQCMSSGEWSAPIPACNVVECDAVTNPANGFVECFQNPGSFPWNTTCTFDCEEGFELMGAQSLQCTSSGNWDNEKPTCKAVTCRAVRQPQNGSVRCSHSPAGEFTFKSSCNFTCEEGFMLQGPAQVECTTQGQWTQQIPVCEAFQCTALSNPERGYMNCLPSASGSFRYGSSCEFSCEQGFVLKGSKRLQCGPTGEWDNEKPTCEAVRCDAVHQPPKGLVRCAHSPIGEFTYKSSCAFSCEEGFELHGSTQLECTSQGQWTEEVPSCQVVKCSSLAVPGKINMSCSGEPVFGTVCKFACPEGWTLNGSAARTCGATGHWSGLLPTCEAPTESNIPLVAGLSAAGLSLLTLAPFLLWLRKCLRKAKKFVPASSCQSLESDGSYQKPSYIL

OC(C(F)(F)F)(C(F)(F)F)C(O)(C(F)(F)F)C(F)(F)F
AC50 [1]: 22.4 µM (active) and 22.6 µM (active)
AC50 [2]: 7.09 µM (active) and 53.2 µM (active)
AC50 [3]: 18.7 µM (active) and 24.2 µM (active)
AC50 [4]: 15.7 µM (active) and 8.93 µM (active)
outcome [5]: inactive
outcome [6]: inactive
outcome [7]: inactive
outcome [8]: inactive
outcome [9]: inactive
outcome [10]: inactive
outcome [11]: inactive
outcome [12]: inactive
AC50 [13]: 14.4 µM (active) and 8.31 µM (active)
outcome [14]: inactive
outcome [15]: inactive
outcome [16]: inactive
AC50 [17]: 23.6 µM (active) and 22.1 µM (active)
AC50 [18]: 23 µM (active) and 21.1 µM (active)
AC50 [19]: 22 µM (active) and 30 µM (active)
AC50 [20]: 34.1 µM (active) and 34.8 µM (active)
